Records with an inconclusive call do not appear. Active and inactive are the calls of the source. Calls come from the whole dose curve; as a rule, active = well fitted curve in the direction sought with a large enough effect; inconclusive = small, poorly fitted or top-dose-only effect, or another doubt; inactive = no such curve, though single readings can be large; an effect the other way counts as inactive or inconclusive.
Columns and labels:
[1] = Quantitative High-Throughput drug screen in 47 multiple myeloma cell lines against the NCATS MIPE library collection: KMS12PE_JCRB cell viability assay (AID 1918972); note: nearly all actives have a fitted effect of over 30% in size; note: potency is the fitted concentration of half-maximal effect
In short: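 Luminescent ATP measurement with CellTiter-Glo gives viability, scaled between DMSO-only wells (100%) and media-only wells (0%). Cells, 500 per well, faced library compounds for 48 hours at 37C.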

[2] = Quantitative High-Throughput drug screen in 47 multiple myeloma cell lines against the NCATS MIPE library collection: KMS21BM_JCRB cell viability assay (AID 1918974); settings: ATP luminescence, 48 h; viability: at 45.8 µM (top of the series); note: potency is the fitted concentration of half-maximal effect
In short: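 Approved and investigational drugs from MIPE 4.0 were added by pin tool to 500 cells per well. After 48 hours at 37C, ATP-based CellTiter-Glo luminescence indicated remaining viability.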

[3] = Quantitative High-Throughput drug screen in 47 multiple myeloma cell lines against the NCATS MIPE library collection: NCIH929_DSMZ cell viability assay (AID 1918978); note: nearly all actives have a fitted effect of over 35% in size; note: potency is the fitted concentration of half-maximal effect
In short: (§1)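 qHTS format: cells plated (500/well), pin-dosed with MIPE 4.0 compounds, kept 48 h at 37 °C. Readout was CellTiter-Glo luminescence, median RLU.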

[4] = Quantitative High-Throughput drug screen in 47 multiple myeloma cell lines against the NCATS MIPE library collection: MM1S_ATCC cell viability assay (AID 1918980); note: nearly all actives have a fitted effect of over 45% in size; note: potency is the fitted concentration of half-maximal effect
In short: as §1

[5] = Quantitative High-Throughput drug screen in 47 multiple myeloma cell lines against the NCATS MIPE library collection: KMS28PE_JCRB cell viability assay (AID 1918983); note: nearly all actives have a fitted effect of over 35% in size; note: potency is the fitted concentration of half-maximal effect
In short: as §1

[6] = Quantitative High-Throughput drug screen in 47 multiple myeloma cell lines against the NCATS MIPE library collection: KMS34_JCRB cell viability assay (AID 1918985); note: nearly all actives have a fitted effect of over 40% in size; note: potency is the fitted concentration of half-maximal effect
In short: as §1

[7] = Quantitative High-Throughput drug screen in 47 multiple myeloma cell lines against the NCATS MIPE library collection: OPM1_PLB cell viability assay (AID 1918989); note: nearly all actives have a fitted effect of over 40% in size; note: potency is the fitted concentration of half-maximal effect
In short: as §1

[8] = Quantitative High-Throughput drug screen in 47 multiple myeloma cell lines against the NCATS MIPE library collection: U266_ATCC cell viability assay (AID 1919864); note: nearly all actives have a fitted effect of over 35% in size; note: potency is the fitted concentration of half-maximal effect
In short: as §1

[9] = Quantitative High-Throughput drug screen in 47 multiple myeloma cell lines against the NCATS MIPE library collection: XG6_PLB cell viability assay (AID 1919865); note: nearly all actives have a fitted effect of over 40% in size; note: potency is the fitted concentration of half-maximal effect
In short: as §1

[10] = Quantitative High-Throughput drug screen in 47 multiple myeloma cell lines against the NCATS MIPE library collection: KMS26_JCRB cell viability assay (AID 1918975); note: nearly all actives have a fitted effect of over 45% in size; note: potency is the fitted concentration of half-maximal effect
In short: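 Relative luminescence from CellTiter-Glo served as the viability signal, referenced to DMSO-treated (100%) and cell-free medium (0%) controls. Treatment lasted 48 hours at 37C with 500 cells per well.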

[11] = Quantitative High-Throughput drug screen in 47 multiple myeloma cell lines against the NCATS MIPE library collection: MMM1_PLB cell viability assay (AID 1918976); note: potency is the fitted concentration of half-maximal effect; nearly all actives have a fitted effect of over 35% in size
In short: as §1

[12] = Quantitative High-Throughput drug screen in 47 multiple myeloma cell lines against the NCATS MIPE library collection: MOLP8_DSMZ cell viability assay (AID 1918977); note: nearly all actives have a fitted effect of over 45% in size; note: potency is the fitted concentration of half-maximal effect
In short: as §1

[13] = Quantitative High-Throughput drug screen in 47 multiple myeloma cell lines against the NCATS MIPE library collection: OCIMY7_PLB cell viability assay (AID 1918987); settings: OCI-MY7 myeloma viability, CellTiter-Glo ATP, 48 h; viability (% of DMSO): at 45.8 µM (top of the series); note: nearly all actives have a fitted effect of over 65% in size; note: potency is the fitted concentration of half-maximal effect
In short: as §1

[14] = Quantitative High-Throughput drug screen in 47 multiple myeloma cell lines against the NCATS MIPE library collection: OCIMY1_PLB cell viability assay (AID 1918979); note: nearly all actives have a fitted effect of over 35% in size; note: potency is the fitted concentration of half-maximal effect
In short: as §1

[15] = Quantitative High-Throughput drug screen in 47 multiple myeloma cell lines against the NCATS MIPE library collection: MM1R_ATCC cell viability assay (AID 1918981); note: nearly all actives have a fitted effect of over 35% in size; note: potency is the fitted concentration of half-maximal effect
In short: as §1

[16] = Quantitative High-Throughput drug screen in 47 multiple myeloma cell lines against the NCATS MIPE library collection: LP1_DSMZ cell viability assay (AID 1918982); note: nearly all actives have a fitted effect of over 35% in size
In short: as §1

[17] = Quantitative High-Throughput drug screen in 47 multiple myeloma cell lines against the NCATS MIPE library collection: OCIMY5_PLB cell viability assay (AID 1918988); note: nearly all actives have a fitted effect of over 65% in size; note: potency is the fitted concentration of half-maximal effect
In short: as §1

[18] = Quantitative High-Throughput drug screen in 47 multiple myeloma cell lines against the NCATS MIPE library collection: L363_DSMZ cell viability assay (AID 1918984); settings: L363 myeloma viability, CellTiter-Glo ATP luminescence, 48 h; viability (% of control): at 45.8 µM (top of the series); note: nearly all actives have a fitted effect of over 40% in size
In short: as §1

[19] = Quantitative High-Throughput drug screen in 47 multiple myeloma cell lines against the NCATS MIPE library collection: SKMM1_PLB cell viability assay (AID 1919863); settings: SKMM1 myeloma viability, CellTiter-Glo ATP, 48 h; viability: active compounds read low
In short: as §1

Measured: Potency

OCCn1cc(-c2ccc3c(c2)CCC3=NO)c(-c2ccncc2)n1
inactive: [1] | [5] | [6] | [7]
active: [2] 8.33 µM | [3] 20.9 µM | [4] 26.4 µM | [8] 23.5 µM | [9] 13.2 µM

O=C(Nc1cccc(C(F)(F)F)c1)Nc1cc(S(=O)(=O)NC2CC2)ccc1-c1ccsc1
inactive: [1]
active: [10] 16.6 µM | [11] 18.7 µM | [12] 4.18 µM | [3] 23.5 µM | [4] 20.9 µM | [13] 18.7 µM | [9] 23.5 µM

NS(=O)(=O)c1cc(Cl)c(Cl)c(S(N)(=O)=O)c1
active: [11] 18.7 µM
inactive: [1] | [10] | [12] | [3] | [14] | [4] | [15] | [16] | [5] | [13] | [17] | [7] | [8]

NCC1CCC(C(=O)O)CC1 (centres undefined)
active: [11] 0.0148 µM | [8] 5.9 µM
inactive: [1] | [10] | [3] | [14] | [15] | [5] | [18] | [6] | [7] | [9]

O=C(Nc1cccc(Cl)c1)Nc1ncc(CCNc2ncnc3ccsc23)s1
active: [1] 0.662 µM | [10] 2.64 µM | [11] 16.6 µM | [3] 7.43 µM | [14] 5.9 µM | [4] 16.6 µM | [15] 5.9 µM | [5] 5.9 µM | [6] 6.62 µM | [13] 0.264 µM | [17] 0.833 µM | [7] 6.62 µM | [19] 3.32 µM | [8] 16.6 µM | [9] 4.18 µM

CCCCC[C@H](O)C=C[C@H]1[C@H](O)CC(=O)[C@H]1CCCCCCC(=O)O
active: [11] 8.33 µM | [4] 3.32 µM
inactive: [1] | [10] | [3] | [14] | [15] | [16] | [5] | [18] | [9]

From PubChem BioAssay (NCATS)
